For 102 compounds, AC50 and activity, negative = inhibition results are on record in PubChem BioAssay AID1851 (National Center for Advancing Translational Sciences (NCATS), 2009).

Each structure is given as a SMILES string. Hit rate of the full screen: of about 16,000 compounds, about 4,000 (25%) were called active. About 26% were inconclusive and are not listed. Calls come from the whole dose curve; as a rule, active = well fitted curve in the direction sought with a large enough effect; inconclusive = small, poorly fitted or top-dose-only effect, or effect the other way; inactive = no such curve, though single readings can be large or run the other way. A selection follows.
% is set by controls: 0 for no effect and ±100 for the full control effect.

In this experiment the target is Cytochrome P450 2C9 (Homo sapiens) (UniProt P11712). Briefly: Cytochrome panel assay with activity outcomes. The conditions noted are these: recombinant CYP, pro-luciferin dealkylation, luminescence, p450-cyp2c9; series mostly up to 57.1 µM.
Sequence of Cytochrome P450 2C9 (Homo sapiens) (P11712 whole entry, looked up): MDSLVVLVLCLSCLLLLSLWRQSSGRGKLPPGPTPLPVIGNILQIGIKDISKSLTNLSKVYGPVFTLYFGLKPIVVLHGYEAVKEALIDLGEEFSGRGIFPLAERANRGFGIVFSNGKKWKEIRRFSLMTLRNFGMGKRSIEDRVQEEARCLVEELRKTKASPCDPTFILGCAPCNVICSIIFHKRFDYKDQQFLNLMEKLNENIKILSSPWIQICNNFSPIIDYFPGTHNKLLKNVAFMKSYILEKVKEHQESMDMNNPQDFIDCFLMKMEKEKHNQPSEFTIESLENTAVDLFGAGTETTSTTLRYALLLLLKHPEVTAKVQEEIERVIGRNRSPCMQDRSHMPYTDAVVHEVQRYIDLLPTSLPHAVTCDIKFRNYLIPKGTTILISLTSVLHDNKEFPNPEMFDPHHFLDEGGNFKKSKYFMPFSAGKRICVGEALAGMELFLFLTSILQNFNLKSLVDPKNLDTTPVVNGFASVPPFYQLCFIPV
As to `COc1cc(C(=O)NC(=S)Nc2ccc3oc(=O)ccc3c2)cc(OC)c1OC`, the AC50 entry is “inactive”.
As for `COc1ncc2nc(CCc3ccccc3)c(=O)n(C3CC3)c2n1`, the AC50 is 15.8 µM (active).
The same measure, in the same setting: then `Cc1nc2cnc(N(C)C)nc2n(CCc2ccccc2)c1=O`, with 12.6 µM (active); and `Cc1cccc(C)c1NC(=O)COc1cccc(/C=N/NC(=O)C(=O)NCc2ccccc2)c1`, with “inactive”; and `O=C(N/N=C/c1ccc(F)cc1)c1ccc(Br)cc1`, with “inactive”.
Same read-out and setting: then `Cn1c(=O)c(-c2cccc(C#N)c2)nc2cnc(Oc3ccccc3)nc21`, with “inactive”; and `COc1ccc(OC)c(NC(=O)CC(Cc2ccccc2OC)C(=O)O)c1` (configuration not stated), with 2.24 µM (active); and `C=CCNC(=O)c1csc(-c2ccccc2)n1`, with 15.8 µM (active).
Same read-out and setting: then `CSc1nc(N)nc(-c2cccs2)c1C#N`, with 7.08 µM (active); and `C[C@]1(OC(=O)/C=C\c2ccccc2)C[C@@H](O)[C@@]2(O)C=CO[C@@H](O[C@H]3O[C@@H](CO)[C@@H](O)[C@@H](O)[C@@H]3O)[C@H]21`, with “inactive”; and `COc1ccc(C(=O)N2CCC3(CCCN(CC(C)C)C3)CC2)cc1`, with “inactive”.
In the case of `O=C1c2ccccc2C2=Nc3ccccc3SC(c3ccccc3F)C12` (configuration not stated), the AC50 was 0.0891 µM (active).
Same read-out and setting: then `CCCCOc1ccc(-c2nnn(CC(=O)c3c[nH]c4ccccc34)n2)cc1`, with “inactive”; and `O=c1cnc2cnc(Oc3ccccc3)nc2n1C1CC1`, with “inactive”; and `CCOC(=O)n1c(=O)n(Cc2c(Cl)cccc2Cl)c2ccccc21`, with 3.98 µM (active).
For `Nc1ccc(S(=O)(=O)NCc2nccs2)cc1`, the activity, negative = inhibition is -21.4% [at 11.4 µM] (inactive).
Take `COc1cccc(CNc2ccc3nc(-c4ccc(N)cc4)c(OC)n3n2)c1`: the AC50 entry is “inactive”.
On the same count and under the same terms, then `CCCC(O)(CCC)C(=O)NN1CCCCC1`, with “inactive”; and `C/C(=N\OC(=O)NC1CCCCC1)c1sc(-c2ccccc2)nc1C`, with 11.2 µM (active); and `Oc1cc(O)c2c(c1)O[C@H](c1ccc(O)c(O)c1)[C@H](O)C2`, with “inactive”.
The same measure, in the same setting: then `CC1(C)Cc2c(sc3c2C(=O)N(c2ccccc2)C2=NCCN23)CS1`, with “inactive”; and `COc1ccc(-n2cnc3sc(-c4ccccc4)cc3c2=O)cc1`, with “inactive”.
For the compound `O=C(O)COc1c(Cl)cc(Cl)c2cccnc12`, the activity, negative = inhibition was 15.5% [at 11.4 µM] (inactive).
With `CS(=O)(=O)N1CCN(c2ccccc2NC(=O)c2ccc(Br)o2)CC1`, the AC50 was 20 µM (active).
The same measure, in the same setting: then `Cc1nn(CC(=O)NCc2ccccc2)c(C)c1[N+](=O)[O-]`, with “inactive”; and `COc1ncc2nc(-c3cccs3)c(=O)n(CCC#N)c2n1`, with “inactive”.
On to `N#Cc1ccc(Oc2nc(C(N)=O)cc(-c3ccccc3)n2)cc1`, for which the AC50 was 6.31 µM (active).
As for `c1cncc(-c2cncnc2NC2CCNCC2)c1`, the activity, negative = inhibition was 17.3% [at 2.29 µM] (inactive).
As for `CN1CCN(c2ncnc3ccc(-c4ccccc4C#N)cc23)CC1`, the activity, negative = inhibition is 2.98% [at 2.29 µM] (inactive).
Take `COc1ccc(O[C@H]2C=C[C@@H](c3ccccc3)O[C@H]2COC(=O)CC/C(C)=N\O[C@@H](C)CN2CCCCc3nc(C)c(C)cc32)cc1`: the activity, negative = inhibition is -28.1% [at 11.4 µM] (inactive).
For `CN(C)Cc1ccccc1-c1cc(N(C)Cc2ccco2)ncn1`, the activity, negative = inhibition was -3.1% [at 2.29 µM] (inactive).
Turning to `COc1ccc(C(=O)NC(=S)NC(C)(C)C)cc1Br`, the AC50 is 10 µM (active).
On the same count and under the same terms, then `COc1ccc(-c2nc3cnc(N4CCN(C)CC4)nc3n(CCc3ccccc3)c2=O)cc1`, with “inactive”; and `O=C(Nc1ccc2ccccc2c1)[C@H]1C[C@@H]1[C@H](NP(=O)(c1ccccc1)c1ccccc1)c1ccccc1`, with 3.16 µM (active); and `Cc1cccc(C)c1OC1(c2ccccc2)OC(=O)c2ccccc21` (configuration not stated), with 2.51 µM (active).
On to `O=C(Cn1cnc2ccccc21)NC(c1ccccc1)c1ccccc1`, for which the AC50 was 15.8 µM (active).
Consider `COc1ccc(C[C@@H]2C(=O)N[C@H](C)C(=O)N(C)[C@@H]3Cc4ccc(cc4)Oc4cc(ccc4O)C[C@H](C(=O)N[C@@H](C)C(=O)N[C@H](C)C(=O)N2C)N(C)C3=O)cc1`, for which the activity, negative = inhibition is 3.77% [at 11.4 µM] (inactive).
For the compound `C=CCN=C1CC(C)(C)CC(=O)/C1=C(\O)c1ccccc1`, the AC50 entry was “inactive”.
Same read-out and setting: then `COc1ccc(CCNC[C@H](O)c2ccc(O)cc2)cc1OC`, with “inactive”.
Turning to `COCCn1c(=O)c(-c2ccc(Cl)cc2)nc2cnc(N(C)C)nc21`, the AC50 result is “inactive”.
Still for that read-out and setting: then `Cn1c(CN2CCCC2)nc2cc(NC(=O)C3CCCCC3)ccc21`, with “inactive”; and `CC(C)(C)c1[nH]nc2c1C(c1ccc(OC(=O)c3ccco3)cc1)C(C#N)=C(N)O2` (configuration not stated), with 4.47 µM (active).
In the case of `CO[C@H]1COC(=O)[C@H]2CCCN2C(=O)C/C=C\[C@@H](C)[C@H](OC)COC(=O)C/C=C\[C@@H]1C`, the activity, negative = inhibition was 13.8% [at 11.4 µM] (inactive).
`CC(C)(C)NC(=O)Cn1cnc([N+](=O)[O-])n1`: the AC50 result was “inactive”.
With `CSc1ccc2c(c1)N(CC[C@H]1CCCCN1C)c1ccccc1S2`, the AC50 entry is “inactive”.
For the compound `Cc1cnc(CNc2ccnc(-c3ccccc3C)n2)cn1`, the activity, negative = inhibition is 11.5% [at 2.29 µM] (inactive).
Take `CC1CCN(C(=O)Nc2ccc3nsnc3c2)CC1`: the AC50 was 15.8 µM (active).
`CCOC(=O)c1[nH]c2cc(OC)c(OC)cc2c1NC(=O)c1ccc2c(c1)OCO2`: the AC50 entry was “inactive”.
Still for that read-out and setting: then `CN(CC[C@@H](Oc1ccc(-c2ccccc2)cc1)c1ccc(F)cc1)CC(=O)O`, with 2.51 µM (active).
Still for that read-out and setting: then `CCC(=O)O[C@H](CC(=O)O)C[N+](C)(C)C`, with “inactive”; and `CSCC[C@H](NC(=O)c1nn(C)c(=O)c2ccccc12)c1nc2ccccc2[nH]1`, with 2 µM (active); and `CCOC(=O)C1=C(C)NC2(O)c3ccccc3C(=O)C12O` (configuration not stated), with “inactive”.
On to `COc1cccc(-c2nc(NCc3cccnc3)c3ccccc3n2)c1`, for which the activity, negative = inhibition is -29.9% [at 2.29 µM] (inactive).
In the case of `Cc1ccc(SCC(=O)Nc2cccc(NC(=O)c3ccco3)c2)cc1`, the AC50 is 4.47 µM (active).
For the compound `CO[C@H]1COC(=O)[C@H](C)COC(=O)C/C=C\[C@@H](C)[C@H](OC)COC(=O)C/C=C\[C@@H]1C`, the activity, negative = inhibition was 8.36% [at 11.4 µM] (inactive).
As to `O=C(O)c1cc(=O)c2c(Cl)cc(Cl)cc2[nH]1`, the AC50 result is “inactive”.
Consider `Cn1ccc2cc3c(cc21)CCN3C(=O)Nc1cccnc1`, for which the AC50 result was “inactive”.
Still for that read-out and setting: then `O=C(NNC(=O)c1cc(-c2ccc(Cl)c(Cl)c2)nc2ccccc12)Nc1ccccc1`, with 4.47 µM (active); and `O=C(Nc1ccccc1)C(Cc1ccccc1)NC(=O)C12CC3CC(CC(C3)C1)C2` (configuration not stated), with “inactive”.
Same read-out and setting: then `NC(N)=NC(=O)c1nc(Cl)c(N)nc1N`, with “inactive”; and `CC1=C/C(=C(/c2ccc(O)c(C)c2)c2ccccc2C(=O)O)C=CC1=O`, with 0.01 µM (active).
Same read-out and setting: then `O=C(CSc1nc2nc(-c3cccs3)cc(C(F)(F)F)c2c(=O)[nH]1)NCc1ccco1`, with 0.631 µM (active); and `N=C(N)SCCc1ccc(OCc2ccc([N+](=O)[O-])cc2)cc1`, with “inactive”; and `O=C(O)CP(=O)(O)O`, with “inactive”.
Regarding `Cc1nc(-c2cccc(NC(=O)c3cc4cc(Br)ccc4oc3=O)c2)cs1`, the AC50 result is “inactive”.
The same measure, in the same setting: then `Cc1nc(SCC(=O)NCCc2ccc(Cl)cc2)nc(C)c1C`, with “inactive”; and `Cc1cc(OCc2nc(N)nc(N)c2-c2ccc(Cl)c(Cl)c2)ccc1[N+](=O)[O-]`, with 1.58 µM (active).
With `O=C1C(Cc2ccccc2)SC(=Nc2ccccc2)N1c1ccccc1` (configuration not stated), the AC50 was 15.8 µM (active).
Same read-out and setting: then `Cc1cc(C)cc(N(C(=O)Cc2cccs2)C(C(=O)NC2CCCCC2)c2ccccn2)c1` (configuration not stated), with 17.8 µM (active); and `N#Cc1cccc(-c2nc3cnc(N4CCNCC4)nc3n(C3CC3)c2=O)c1`, with 0.631 µM (active); and `Cc1cc(=O)c2c(O)c(O)ccc2o1`, with “inactive”.
Still for that read-out and setting: then `COc1ccccc1OCc1ccc(C(=O)N(C)C)o1`, with “inactive”.
Same read-out and setting: then `COc1cccc(Cn2c(=O)c(-c3ccc(F)cc3)nc3cnc(N4CCNCC4)nc32)c1`, with 15.8 µM (active); and `CCn1c(SCc2cccc(C)c2)nnc1-c1ccc(C)cc1`, with “inactive”; and `O=C(Nc1ccccc1)c1ccccc1CC[N+](=O)[O-]`, with “inactive”.
Regarding `Cc1nc2cnc(Oc3ccccc3)nc2n(Cc2cccs2)c1=O`, the AC50 was 25.1 µM (active).
On the same count and under the same terms, then `COc1ccccc1NC(=S)NNC(=O)c1c(Cl)c(C)nn1C`, with 3.55 µM (active).
Still for that read-out and setting: then `Cc1ccsc1/C=C1/SC(=O)N(CC(=O)N2CCOCC2)C1=O`, with “inactive”; and `CCNc1ncc2nc(-c3ccc(OC)cc3)c(=O)n(Cc3cccs3)c2n1`, with “inactive”; and `COc1ccccc1CNC(=O)c1cc2c(C)nn(Cc3ccc(F)cc3)c2s1`, with 2.24 µM (active).
With `COc1ccc(NC(=O)C23CC4CC(C2)CC(n2cnc(Br)n2)(C4)C3)c(C)c1`, the AC50 result was “inactive”.
Same read-out and setting: then `CCCCOC(=O)c1cc2c(cn1)[nH]c1ccccc12`, with 7.94 µM (active).
Turning to `Clc1ccc(-c2nc3ncccn3c2Nc2ccc3c(c2)OCCO3)cc1`, the AC50 is 4.47 µM (active).
`CN=C1S/C(=C\c2ccc(Sc3ccc(Cl)cc3)o2)C(=O)N1C`: the AC50 was 1.26 µM (active).
Take `c1ccc(Oc2cc(-c3ccccc3)ncn2)cc1`: the AC50 was 20 µM (active).
With `O=c1ccc(NS(=O)(=O)c2ccc(Cl)cc2)cn1Cc1ccc(Cl)c(Cl)c1`, the AC50 was 1.78 µM (active).
Same read-out and setting: then `CC1CCN(c2ccc(S(=O)(=O)Nc3cc(C(=O)O)cc(C(=O)O)c3)cc2[N+](=O)[O-])CC1`, with 14.1 µM (active).
As for `N#CC(CC(=O)O)=C(c1ccccc1)c1ccccc1`, the activity, negative = inhibition is -16.4% [at 11.4 µM] (inactive).
In the case of `CC(=O)N1CCC2(CC1)CN(C(c1ccccc1)c1ccccc1)C2`, the AC50 result was “inactive”.
With `CO[C@H]1COC(=O)[C@@H](Cc2ccccc2)NC(=O)[C@@H](C)COC(=O)C/C=C\[C@@H]1C`, the activity, negative = inhibition was 15.1% [at 11.4 µM] (inactive).
`CC1(C)CC(=O)c2cn3ncnc3nc2C1`: the AC50 result is “inactive”.
As to `CCN1CCCC1CNC(=O)CSCc1nc(-c2ccccc2C)oc1C` (configuration not stated), the AC50 result is “inactive”.
Still for that read-out and setting: then `N=C1/C(=C/c2cccs2)C(=O)N=C2SN=C(SCc3ccccc3)N12`, with 0.316 µM (active); and `CCCN1CCN(CCCNC(=O)Cn2nc(-c3ccc(C)cc3)ccc2=O)CC1`, with “inactive”.
Same read-out and setting: then `O=C(N/N=C/C=C/c1ccccc1)c1cc2c(ccc3ccccc32)o1`, with “inactive”; and `CC1CN(C(=O)COc2ncnc3ccccc23)CC(C)O1` (configuration not stated), with “inactive”; and `COc1ccc(NC(=O)N2CCC3(CC2)CCN(S(C)(=O)=O)CC3)cc1`, with 15.8 µM (active).
Take `FC(F)(F)c1ccc(N2CCOCC2)c(Nc2nc3ccccc3n3cnnc23)c1`: the AC50 was 15.8 µM (active).
On the same count and under the same terms, then `CCCc1nnc(NC(=O)CCC(=O)NCc2ccccc2OC)s1`, with “inactive”.
In the case of `Cn1c(=O)c(-c2ccc(Cl)cc2)nc2cncnc21`, the AC50 result is “inactive”.
The same measure, in the same setting: then `O=[n+]1c2c(n([O-])c3cc(F)c(F)cc31)CCCC2`, with “inactive”.
Same read-out and setting: then `Cc1cccc(Sc2c([N+](=O)[O-])ncn2C)n1`, with “inactive”.

As a reminder, the AC50 is the midpoint of the concentration-response curve, whichever way the signal moves.
